# Source: PubChem BioAssay (National Center for Advancing Translational Sciences (NCATS))
# PNC assembly inh: blocks assembly of the perinucleolar compartment | PC3M PTB-GFP, PNC prevalence imaging, 16 h; active compounds read low | activity change (PNC), negative = inhibition, % at 10 µM | actives 3.1% (n = 140,000) | AID 2417;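 active means readout at or below -70, meaning at least 70% loss of cells showing the perinucleolar compartment, a nuclear body marking cancer cells; inconclusive means readout between -30 and a set limit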;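 further: plate controls were DMSO wells for no effect and camptothecin positive control wells for full effect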
#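 Read-out is percentage of cells bearing a perinucleolar compartment, from automated 20x imaging of fixed, Hoechst-stained PC3M PTB-GFP cells. Cells were seeded 4 h, then exposed 16 h to compound (23 nl of library stock) in duplicate plates.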
# HttQ103 aggreg: inhibitors of mutant huntingtin aggregate formation in PC12 cells. PC12 HttQ103-GFP aggregates, Acumen cytometry, 40 h. Potency, µM (titrated, usually from 46.1 µM), without a hit: at the top dose activity change, negative = inhibition, usual class: inhibitors. actives 1.1% (n = 220,000). AID 1688; active means well fitted curve in the direction sought with a large enough effect; inconclusive means small, poorly fitted or top-dose-only effect, or another doubt; inactive means no such curve, though single readings can be large; an effect the other way counts as inactive or inconclusive; further: potency means the concentration at half of the fitted maximal effect; on the % scale 0 is the no-effect control and ±100 the full control effect; nearly all actives have a fitted effect of over 60% in size
#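 Quantitative HTS on tebufenozide-induced (100 nM) PC12 cells stably expressing polyQ103 Huntingtin exon 1–GFP. Reduction of bright GFP aggregates, detected by laser scanning cytometry after lysis, identified actives across the titration.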
# GoLoco inh red: RGS12 GoLoco-Gai1 interaction inhibition | P63096 | Gai1:RGS12 GoLoco peptide FP, rhodamine, 10 min | Potency, µM (top dose mostly 61.6 µM), without a hit: top-dose activity, negative = inhibition, usual class: inhibitors | actives 0.44% (n = 230,000); active means well fitted inhibition curve with a large enough effect, not every such curve was filed as active; inactive means no such curve, though single readings can be large or run the other way; further: potency means the concentration at half of the fitted maximal effect; on the % scale 0 is the no-effect control and ±100 the full control effect; nearly all actives have a fitted effect of over 30% in size
# Target sequence (P63096 whole entry, looked up): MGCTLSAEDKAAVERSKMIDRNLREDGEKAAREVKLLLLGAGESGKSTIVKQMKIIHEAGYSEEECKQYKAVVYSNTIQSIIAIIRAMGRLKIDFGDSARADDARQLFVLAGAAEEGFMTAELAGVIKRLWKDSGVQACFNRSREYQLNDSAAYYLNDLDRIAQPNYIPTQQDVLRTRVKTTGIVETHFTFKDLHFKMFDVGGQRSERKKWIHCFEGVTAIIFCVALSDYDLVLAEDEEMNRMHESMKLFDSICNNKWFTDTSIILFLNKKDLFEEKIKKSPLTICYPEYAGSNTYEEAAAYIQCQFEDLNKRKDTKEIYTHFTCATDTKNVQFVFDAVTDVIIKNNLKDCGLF
# HTT ATP protect: cytoprotection in Huntington HTT-Q103 PC12 cell model. PC12 HTT-Q103 induced, cytoprotection, ATP luminescence, 40 h. Potency, µM (titrated, usually from 56.4 µM), for the others: cytoprotection (ATP increase), most hits filed as activators. actives 0.14% (n = 230,000); active means well fitted curve in the direction sought with a large enough effect; inconclusive means small, poorly fitted or top-dose-only effect, or another doubt; inactive means no such curve, though single readings can be large; an effect the other way counts as inactive or inconclusive; further: potency means the concentration at half of the fitted maximal effect; % of control where 0% means no effect; nearly all actives have a fitted effect of over 45% in size
#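 Compounds added alongside 100 nM tebufenozide, which induces toxic Q103 huntingtin exon 1-GFP in stable PC12 cells; surviving cells quantified by luminescent ATP measurement. Medium: phenol red-free DMEM, 5% equine and 5% calf serum.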
# HPGD inh: HPGD (human) dehydrogenase inhibition; P15428; purified HPGD, NADH fluorescence kinetic, PGE2 substrate; Potency, µM, for inactives: at the highest dose activity change, negative = inhibition, most hits filed as inhibitors; actives 4.3% (n = 150,000); further: potency means the concentration at half of the fitted maximal effect; on the % scale 0 is the no-effect control and ±100 the full control effect
# Target sequence (P15428 whole entry, looked up): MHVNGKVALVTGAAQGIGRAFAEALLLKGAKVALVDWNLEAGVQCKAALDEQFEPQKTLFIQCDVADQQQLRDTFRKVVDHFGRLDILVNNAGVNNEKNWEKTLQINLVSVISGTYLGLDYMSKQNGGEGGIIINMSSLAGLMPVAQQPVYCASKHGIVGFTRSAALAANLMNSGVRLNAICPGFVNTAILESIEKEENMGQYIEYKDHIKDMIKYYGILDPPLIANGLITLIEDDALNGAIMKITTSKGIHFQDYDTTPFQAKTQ
#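 20 nM HPGD preincubated 15 min at room temperature with compound in 50 mM Tris-HCl pH 8, 0.01% Tween 20. Started with 1 mM NAD+ and 30 uM prostaglandin E2; NADH fluorescence (360/450 nm) read 5 times over 30-s intervals, last minus first.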
# ALDH1A1 inh-1: blocks purified human ALDH1A1 activity; P00352; Purified ALDH1A1, NADH fluorescence, propionaldehyde substrate; Potency, µM (titrated, usually from 75.3 µM), for the others: at the highest dose activity, negative = inhibition, hits mostly inhibitors; actives 7.3% (n = 220,000); AID 1030;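 further: potency means the concentration at half of the fitted maximal effect; plate controls were no enzyme wells and a reference inhibitor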
# ALDH1A1 inh-2: Inhibits human ALDH1A1, confirmation and counter-screen; shares compounds with ALDH1A1 inh-1; purified ALDH1A1, NADH fluorescence, propionaldehyde/NAD+; Potency, µM (top dose mostly 57.1 µM), for the others: at the highest dose activity change, negative = inhibition, hits mostly inhibitors; actives 90% (n = 90); AID 493210; calls by dose curve
# * = called active by the depositor; ? = inconclusive; . = no result given; [ ] = dose if it differs, or a comment. An excerpt weighted towards active compounds, which were near 11% of everything screened. Unless noted, the call rests on the fitted dose curve; in most records, active means well fitted inhibition curve with a large enough effect (not every such curve was filed as active); inconclusive means small, poorly fitted or top-dose-only effect, or another doubt; inactive means no such curve, though single readings can be large or run the other way.
SMILES,PNC assembly inh,HttQ103 aggreg,GoLoco inh red,HTT ATP protect,HPGD inh,ALDH1A1 inh-1,ALDH1A1 inh-2
CCOc1ccc(N2C(=O)CC(N(Cc3ccco3)C(=O)CC)C2=O)cc1 (stereo not drawn),.,.,0%,.,.,?,.
COc1cc(C(=O)Nc2c(C)cc(C)cc2C)c([N+](=O)[O-])cc1OC,-6,-9%,-13%,24%[10 µM],-5%,6%,.
O=C(NCCCN1CCOCC1)C(=O)NCc1ccccc1Cl,.,0%,2%,-20%,.,13%,.
CCOc1ccc(S(=O)(=O)N(C)c2ccc(OCC(=O)N3CCOCC3)cc2)cc1,10,7%[9.22 µM],12%,7%,-10%,-15%,.
COC(=O)c1sccc1NC(=O)CSc1nnnn1-c1ccccc1C,25,4%,-3%,-14%,?,0.56µM*,0.79µM*
CCCN1C(=O)c2ccc(C(=O)Nc3cc(C)on3)cc2C1=O,?,6%,-11%,2%[10 µM],-8%,0.4µM*,0.79µM*
COc1ccccc1NC(=O)CN1CCN(CC(=O)Nc2ccc3c(c2)OCCO3)CC1,9,-26%,-6%,-7%,-2%,3.5µM*,3.2µM*
COc1ccc(OC)c(-n2nnnc2SCC(=O)Nc2ccc3c(c2)OCCO3)c1,22,2%,.,-19%,.,0.063µM*,0.1µM*
Cc1ccc(Sc2nc3c(c(=O)[nH]c(=O)n3C)n2CCc2ccccc2)cc1,38,-7%,-9%,16%[10 µM],-14%,0.63µM*,0.89µM*
COCCn1c(=O)[nH]c(=O)c2c1nc(-c1cc(Br)c3c(c1)OCO3)n2Cc1ccccc1,.,5%,7%,5%[10 µM],.,0.11µM*,0.079µM*
CC(C(=O)Nc1cccc(S(=O)(=O)N2CCOCC2)c1)N1CCN(C/C=C/c2ccccc2)CC1 (stereo not drawn),.,11%,7%,.,.,8%,.
CN(Cc1ccccc1)Cc1nc2c(c(=O)n(C)c(=O)n2C)n1CCCc1ccccc1,?,-9%,1%,-4%[0.074 µM],-5%,0.71µM*,0.56µM*
Cc1ccc(-n2ncc3c(=O)n(CC(=O)OCc4ccccc4)cnc32)cc1,0,4%,2%,5%,-22%,?,.
COc1ccccc1-n1nnnc1SCC(=O)Nc1cc(C)on1,?,-7%,-7%,7%[0.074 µM],-8%,0.71µM*,0.89µM*
O=C(O)c1cccc(N2C(=O)c3cccc4c(Cl)ccc(c34)C2=O)c1,.,11%,-11%,.,.,?,.
COc1ccc(C)cc1NC(=O)CN1CCN(S(=O)(=O)c2ccc(Cl)cc2)CC1,-15,-3%,0%,8%[1.9 µM],-10%,0.32µM*,0.14µM*
Cc1ccc(Cn2c(CN3CCN(C(=O)c4ccco4)CC3)nc3c2c(=O)n(C)c(=O)n3C)cc1,-6,?,-10%,7%[0.074 µM],-11%,0.16µM*,0.5µM*
COc1ccc2oc(=O)c(C(=O)Nc3ccccc3O)cc2c1,.,1%[9.22 µM],10%,-3%[10 µM],.,.,.
CCOC(=O)CSc1nnc(-c2ccco2)n1-c1ccc(C)cc1,26,-10%,-1%,5%,-10%,-11%,.
CCOC(=O)N1CCN(Cc2nc3c(c(=O)n(C)c(=O)n3C)n2CCCc2ccccc2)CC1,2,2%,-3%,11%[0.074 µM],3%,0.63µM*,0.63µM*
CC(C)CN1C(=O)c2ccc(C(=O)Nc3nccs3)cc2C1=O,?,2%,-5%,-4%,-19%,0.45µM*,0.32µM*
CCCN1C(=O)c2ccc(C(=O)NC3CCCCC3)cc2C1=O,?,-5%,-8%,-10%[10 µM],4%,?,0.35µM*
CCOC(=O)N1CCN(Cc2nc3c(c(=O)n(C)c(=O)n3C)n2Cc2ccccc2C)CC1,-17,9%,3%,-25%[0.074 µM],-9%,0.25µM*,0.35µM*
CCCN1C(=O)c2ccc(C(=O)Nc3nccs3)cc2C1=O,-85*,-15%,2%,-3%,0%,0.28µM*,0.4µM*
Cn1c(N)c(C(=O)COC(=O)CC2CC3CCC2C3)c(=O)n(C)c1=O (stereo not drawn),.,-7%,-10%,0%,.,?,.
SMILES,PNC assembly inh,HttQ103 aggreg,GoLoco inh red,HTT ATP protect,HPGD inh,ALDH1A1 inh-1,ALDH1A1 inh-2
CC1(C)CC(=O)CC(C2(O)C(=O)N(Cc3ccccc3)c3ccccc32)O1 (stereo not drawn),?,-7%,0%,-8%[10 µM],-23%,0.063µM*,0.32µM*
COc1cc(/C=N/Nc2nc(N3CCCC3)nc(N3CCCC3)n2)ccc1O,?,17%,4%,-30%,?,5%,.
COC(=O)c1cc(OC)c(OC)cc1NC(=O)c1ccccc1C,.,5%,-2%,-24%,.,6%,.
O=C(N/N=C/c1ccncc1)c1ccc(NC(=O)c2cccc(Cl)c2)cc1,.,11%,63%,1%,.,-4%,.
COc1ccc(-c2csc3nc(-c4cccnc4)nc(Cl)c23)cc1OC,?,11%,71%,-8%[10 µM],?,?,.
Nc1ncnc2c1nc(Sc1ccc(Cl)cc1)n2[C@H]1O[C@@H]2COP(=O)(O)O[C@H]2[C@@H]1O,.,.,-8%,.,-4%,7%,.
CCOc1ccc(-c2nc3n(c(=O)c2C#N)CCS3)cc1,.,0%[9.22 µM],-2%,7%[10 µM],.,?,.
